TRHR agonist = qHTS for Small Molecule Agonists and Allosteric Enhancers of Human TRH Receptor: Primary Screen for Agonists; activation, % at 2 µM; TRHR cells, calcium flux fluo-8, FDSS agonist mode; AID 493084, 2011; 0.18% of 360,000 active; Thyrotropin-releasing hormone receptor (Homo sapiens), P34981; also: 0% is about no effect
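TRHR-expressing cells, plated overnight in medium with 10% serum, were loaded with fluo-8 calcium dye at room temperature. After a 10 s baseline, library compound was pin-added and calcium release was recorded kinetically (ex 480/em 530) as agonist response.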
D1 antag = Antagonist of Human D 1 Dopamine Receptor: qHTS; D(1A) dopamine receptor (Homo sapiens), P21728; activity change, negative = inhibition, % at 10 µM; AID 504652, 2011; HEK293 TREx D1 cells, calcium flux, dopamine EC80; active compounds read low; 3.2% of 360,000 active; in the data active = activity change below about -30%; also: % is scaled to controls: 0 for no effect and ±100 for the full control effect
Target sequence (P21728 whole entry, looked up): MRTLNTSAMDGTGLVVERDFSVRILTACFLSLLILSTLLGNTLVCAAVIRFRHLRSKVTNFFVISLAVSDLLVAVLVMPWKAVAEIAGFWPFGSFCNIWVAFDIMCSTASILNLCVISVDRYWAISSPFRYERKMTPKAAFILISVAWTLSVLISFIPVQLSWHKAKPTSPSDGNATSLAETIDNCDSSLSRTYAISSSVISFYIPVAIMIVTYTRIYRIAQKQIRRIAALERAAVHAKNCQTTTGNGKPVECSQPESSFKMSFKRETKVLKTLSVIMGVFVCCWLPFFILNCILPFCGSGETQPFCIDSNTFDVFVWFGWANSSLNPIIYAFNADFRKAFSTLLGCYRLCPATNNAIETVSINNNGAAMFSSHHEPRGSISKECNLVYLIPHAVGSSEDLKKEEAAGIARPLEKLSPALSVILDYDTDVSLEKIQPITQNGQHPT
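Kinetic fluorescence of a calcium dye serves as the read-out. D1-expressing Hek293 Trex cells, induced overnight at 30 C, are exposed to compound for 180 s before an EC80 dopamine addition, then read 180 s further.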
D1 PAM = Potentiators of Human D1 Dopamine Receptor: qHTS; potentiation, % at 10 µM; D(1A) dopamine receptor (Homo sapiens), P21728; AID 504651, 2011; 0.036% of 360,000 active; HEK293 TREx D1 cells, calcium flux, dopamine EC20 potentiation; in the data active = potentiation above about 30%; also: 0% is about no effect
D1 ag = Allosteric Agonists of the Human D1 Dopamine Receptor: qHTS; D(1A) dopamine receptor (Homo sapiens), P21728; HEK293 T-REx D1 cells, calcium flux, agonist mode; activation, % at 2 µM; 1% of 360,000 active; also: 0% is about no effect
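Inducible HEK293 T-REx D1 cells, force-coupled to calcium signalling, were plated at 4000 cells/well with tetracycline and held overnight at 30 C. After no-wash calcium dye loading, compound-evoked calcium rise over 180 s flagged agonists.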
TRHR enhancer = qHTS for Small Molecule Agonists and Allosteric Enhancers of Human TRH Receptor: Primary Screen for Enhancers; Thyrotropin-releasing hormone receptor (Homo sapiens), P34981; TRHR cells, fluo-8 calcium fluorescence, EC20 TRH enhancement; enhancement, % at 2 µM; 0.66% of 360,000 active; in the data active = enhancement above about 30%; also: 0% is about no effect
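TRHR-expressing cells loaded with fluo-8 calcium dye were read kinetically (ex 480/em 530) during compound addition, then stimulated with an EC20 of TRH (10 nM final). Enhancement of the Gq-mediated intracellular calcium response was scored.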
Active calls of the source: *; . = no result given; ! = not active in a repeat. This is a sample that favours compounds with a hit; in the whole collection about 4.7% have one here. Rule as the data show it, unless noted: active = activation above about 30%; inactive = the rest.

SMILES	TRHR agonist	D1 antag	D1 PAM	D1 ag	TRHR enhancer
COc1ccc(NC(=S)NC(=O)Cc2ccccc2)c(OC)c1	2	11	3	16	2
CC(C)(C)C(=O)NC1CC2CCCC(C1)N2C(=O)Nc1ccccc1Cl (stereo unspecified)	0	-7	3	3	9
CCOc1ccc(NC(=O)NCCCN2CCN(c3ccc(F)cc3)CC2)cc1	0	-36*	-4	14	3
Nc1c(-c2ccc(Cl)cc2)cnn1-c1ccccc1	0	-4	-3	0	-9
Cc1ccc(Oc2ccc(NC(=O)Cn3ccsc3=N)cc2)cc1	3	-29	-6	85*	-8
O=C(Nc1ccncc1)C1c2ccccc2Oc2ccccc21	-1	39	-5	44*	2
COc1ccc(N(C)S(=O)(=O)c2cccc(C(=O)NCc3ccc(C)cc3)c2)cc1	0	-32*	-5	4	-20
COc1cccc(NC(=S)N(CCCN2CCOCC2)C(C)c2cc3cccc(OC)c3o2)c1 (stereo unspecified)	0	-68*	-12	14	-6
O=C(Nc1scc(-c2cccs2)c1C(=O)O)c1cccs1	0	-84*	-4	3	-3
CCOc1ccc(N(C)S(=O)(=O)c2ccc3[nH]cc(C(=O)NCC(OC)OC)c(=O)c3c2)cc1	0	0	-6	3	3
COc1cccc2cc(-c3csc(-c4ccc(Cl)cc4)n3)c(=O)oc12	1	10	0	3	3
CCCCc1nnc(NC(=O)C2CC(=O)N(c3ccc4c(c3)OCCO4)C2)s1 (stereo unspecified)	0	11	8	3	15
COc1cccc(NC(=O)CN2C(=O)NC3(CCCC3)C2=O)c1	0	-2	4	3	1
CC(C)CC1NC(=O)N(CC(=O)Nc2cccc(Br)c2)C1=O (stereo unspecified)	0	-39*	-6	-2	12
COc1ccccc1C(=O)Nc1ccc2nc(SCC(=O)N3CCCC3)sc2c1	1	1	2	5	2
C/C(=N\NC(=O)CNc1ccc(F)cc1)c1cc2ccccc2o1	-1	-40*	-5	2	-5
Cc1ccc(-c2nnn(C/C(N)=N/O)n2)cc1	4	-39*	-2	6	36*
CCOC(=O)Cn1c(C(=O)OCC)cc2sccc21	-2	-30*	-6	2	13
COc1cccc(N2CCN(C(=O)c3nc(-c4ccc(Cl)cc4)n4c3CCCCC4)CC2)c1	0	11	-3	1	-17
Cc1cccc(CSc2nc3c(c(-c4cccs4)c2C#N)CN(C)CC3)c1	2	-38*	1	10	-5
CC(=O)C1=NOC2C(=O)N(c3ccc(Cl)cc3)C(=O)C12 (stereo unspecified)	-2	0	1	50*	7
COc1nc(-c2ccccc2)ccc1-c1noc(-c2ccccc2Br)n1	1	4	-3	3	-11
OCCNc1nc(-c2ccccc2)nc2ccccc12	1	-35*	-8	4	-1
FC(F)(F)c1cccc(NC(=S)NCc2ccc(Cl)cc2)c1	3	-51*	-8	24	-2
CCOc1ccc2c(c1)c(=O)c(S(=O)(=O)c1ccc(Cl)cc1)cn2Cc1ccccc1C	1	-3	-2	2	40*
SMILES	TRHR agonist	D1 antag	D1 PAM	D1 ag	TRHR enhancer
Cc1ccccc1NC(=O)N1CCC(C(=O)c2ccc(F)cc2)CC1	0	18	-3	3	1
Cc1cc(NC(=S)N(CCN2CCCCC2)Cc2ccco2)ccc1Cl	1	-38*	-10	1	3
COc1cc(NC(=O)CCCc2nnc3n(CC(C)C)c(=O)c4sccc4n23)cc(OC)c1	0	1	-3	3	-4
CSc1ncccc1C(=O)OCC(=O)c1cc(C)n(CC2CCCO2)c1C (stereo unspecified)	0	-34*	-10	5	-5
CC(=O)n1nc(-c2ccccc2)nc1NCc1ccc(N(C)C)cc1	0	1	0	1	39*
O=C(CSc1nc(-c2cccs2)nc2cc(=O)[nH]n12)Nc1cccc(C(F)(F)F)c1	-1	-38*	-2	6	-2
Cc1ccc(NS(=O)(=O)c2cc(-c3cnc(C4CC4)o3)ccc2C)cc1Cl	-1	-8	0	-1	2
Cc1ccc(C2C(C(=O)c3ccco3)=C(O)C(=O)N2c2ncccn2)cc1 (stereo unspecified)	1	-7	-3	4	-2
O=C(C1COc2ccccc2O1)N1CCN(S(=O)(=O)c2cc(F)ccc2F)CC1 (stereo unspecified)	0	-16	2	1	-2
NS(=O)(=O)c1ccc(NC(=O)/C=C/c2ccc(S(=O)(=O)NCc3ccco3)cc2)cc1	1	-43*	-5	5	-6
NC1=NC[C@H](Cc2ccccc2)N1CCCCC1CCCCC1	0	29	5	11	3
Cn1c(=O)c2c(nc(SCC(=O)NCc3ccc4c(c3)OCO4)n2Cc2ccccc2)n(C)c1=O	0	-3	4	-5	0
O=[N+]([O-])c1cc(C(F)(F)F)cc([N+](=O)[O-])c1N1CCN(S(=O)(=O)c2ccccc2)CC1	0	-32*	-4	1	-1
CN1CCN(c2ccc(Cl)cc2NC(=O)c2cccc(S(=O)(=O)N(C)C)c2)CC1	3	-4	0	41*	-1
O=C(CSC(=S)N1CCOCC1)Nc1ncc2c(n1)CCCC2=O	0	-5	-4	0	-5
Cc1ccc(NC(=O)CCOc2ccccc2)c(C)c1	-1	2	0	1	-6
COc1ccc(-n2nc3c(c2NC(=O)COc2ccccc2F)CS(=O)(=O)C3)cc1	0	-38*	-2	0	11
CS(=O)(=O)N1Cc2ccccc2CC1C(=O)O (stereo unspecified)	0	-43*	-9	3	-1
CC(C)Sc1ncc(Cl)c(C(=O)Nc2ccc(S(=O)(=O)N3CCCCC3)cc2)n1	2	-6	4	1	-1
CC1CCN(c2ccc(-c3cccc(NC(=O)C(F)(F)F)c3)nn2)CC1	-1	-55*	-10	12	6
CC(COc1ccccc1)N1CCC(CO)(CCc2ccccc2)CC1 (stereo unspecified)	1	9	-6	35*	0
O=C(NCCc1ccc(F)cc1)C(=O)NCC(c1ccco1)S(=O)(=O)c1cccs1 (stereo unspecified)	0	.	-1	3	-3
CCNC(=O)COC(=O)C1C(C(=O)OCC)=C(C)NC(C)=C1C(=O)OCC	0	14	-2	-3	-4
